# Where a name gives a salt, the structure may show the parent alone. Values without a mark were called inactive.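 How the source made its calls: active = AUC significantly below DMSO controls by Student t-fit with adjusted P under 0.01; inactive = not significantly reduced.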
# Tested on: Haemophilus parainfluenzae
# Test: growth AUC normalised to DMSO control (fraction of control); higher = less growth inhibition, active = hit call of the paper
# Details: 20 µM
# Summary of the method: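 Hemin and NAD were added to the medium for Haemophilus parainfluenzae. All pathogens, after two anaerobic passages, were inoculated at a starting OD578 of 0.01 into pre-reduced mGAM plates with 20 μM compound and 1% DMSO under breathable seals, and OD578 was read hourly for 24 h in three biological replicates. AUC of each growth curve was obtained with the trapezoidal rule up to the exponential-to-stationary transition and normalised to DMSO controls from the same plate.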
row,Structure (SMILES),growth AUC normalised to DMSO control
1,COc1ccc2c(c1)c(CC(=O)OCC(=O)O)c(C)n2C(=O)c1ccc(Cl)cc1 [Acemetacin],0.988
2,C=C1C[C@H]2[C@@H]3C=C(C)C4=CC(=O)CC[C@]4(C)[C@H]3CC[C@]2(C)[C@@]1(OC(C)=O)C(C)=O [Melengestrol acetate],1.06
3,CCCCCCCCNC(C)C(O)c1ccc(SC(C)C)cc1 (stereo unspecified) [Suloctidil],0.986
4,O=C1c2ccccc2C(=O)C1c1ccccc1 [Phenindione],0.973
5,CC(C)(C)NCC(O)c1ccc(O)c(CO)c1 (stereo unspecified) [Salbutamol],0.895
6,COc1cc(C(=O)NS(=O)(=O)c2ccccc2C)ccc1Cc1cn(C)c2ccc(NC(=O)OC3CCCC3)cc12 [Zafirlukast],0.825
7,Nc1nc(F)nc2c1ncn2[C@@H]1O[C@H](CO)[C@@H](O)[C@@H]1O [Fludarabine],1.01
8,CC[C@@]1(O)C(=O)OCc2c1cc1n(c2=O)Cc2cc3c(CN(C)C)c(O)ccc3nc2-1 [Topotecan],0.984
9,C#C[C@]1(O)CC[C@H]2[C@@H]3CCc4cc(O)ccc4[C@H]3CC[C@@]21C [Ethinylestradiol],1.04
10,C#C[C@]1(O)CC[C@H]2[C@@H]3CCC4=CC(=O)CC[C@@H]4[C@H]3CC[C@@]21CC [(D-) Norgestrel],0.969
11,Cc1ccc(NC(=O)c2ccc(CN3CCN(C)CC3)cc2)cc1Nc1nccc(-c2cccnc2)n1 [Imatinib],1.09
12,CC(=O)Oc1ccccc1C(=O)Oc1ccccc1C(=O)O [Acetylsalicylsalicylic acid],0.885
13,Oc1c(Cl)cc(Cl)c2cccnc12 [Chloroxine],0.114 (active)
14,CCN(CC)CCOC(=O)C(Cc1cccc2ccccc12)CC1CCCO1 (stereo unspecified) [Nafronyl oxalate],1.28
15,O=C(N[C@H](CO)[C@H](O)c1ccc([N+](=O)[O-])cc1)C(Cl)Cl [Chloramphenicol],0.0445 (active)
16,NS(=O)(=O)c1cc2c(cc1Cl)N=CNS2(=O)=O [Chlorothiazide],1.01

row,Structure (SMILES),growth AUC normalised to DMSO control
1,CCCCN(CCCC)CCCOC(=O)c1ccc(N)cc1 [Butacaine],0.998
2,CC(CNC1CCCCC1)OC(=O)c1ccccc1 (stereo unspecified) [Hexylcaine hydrochloride],0.995
3,OC(CCN1CCCCC1)(c1ccccc1)c1ccccc1 [Pridinol methanesulfonate salt],0.999
4,CCOC(=O)Nc1ccc2c(c1)N(C(=O)CCN1CCOCC1)c1ccccc1S2 [Moricizine hydrochloride],0.998
5,Cc1nc2ccccn2c(=O)c1CCN1CCC(C(=O)c2ccc(F)cc2)CC1 [Pirenperone],0.982
6,Cc1cc(C(C)(C)C)cc(C)c1CC1=NCCN1 [Xylometazoline hydrochloride],0.996
7,COc1cc(C)c(/C=C/C(C)=C/C=C/C(C)=C/C(=O)O)c(C)c1C [Acitretin],0.995
8,Nc1nnc(-c2cccc(Cl)c2Cl)c(N)n1 [Lamotrigine],1.01
9,CCN(CC)CCOC(=O)C1(C2CCCCC2)CCCCC1 [Dicyclomine hydrochloride],0.87
10,Nc1ncn(C2OC(CO)C(O)C2O)c(=O)n1 (stereo unspecified) [Azacytidine-5],0.781
11,COc1cc2nc(N3CCN(C(=O)C4CCCO4)CC3)nc(N)c2cc1OC (stereo unspecified) [Terazosin hydrochloride],0.978
12,"C[C@H]1C[C@@H]2[C@H]([C@@H](O)C[C@@]3(C)[C@H]2CC[C@]3(O)C(=O)CO)[C@@]2(C)C=CC(=O)C=C12 [Methylprednisolone, 6-alpha]",0.996
13,Cc1nccn1CC1CCc2c(c3ccccc3n2C)C1=O (stereo unspecified) [Ondansetron hydrochloride],1.07
14,CC(C)(O/N=C(\C(=O)N[C@@H]1C(=O)N2C(C(=O)[O-])=C(C[n+]3ccccc3)CS[C@H]12)c1csc(N)n1)C(=O)O [Ceftazidime pentahydrate],0.079 (active)
15,CN[C@@H]1[C@H](O[C@H]2[C@H](O[C@H]3[C@H](O)[C@@H](O)[C@H](N=C(N)N)[C@@H](O)[C@@H]3N=C(N)N)O[C@@H](C)[C@]2(O)C=O)O[C@@H](CO)[C@H](O)[C@H]1O [Streptomycin sulfate],0.633 (active)
